# Measurements taken from PubChem BioAssay.
# Several values for one entry are separate records, joined by “and”; a condition that tells them apart may be missing. Identical values can stand only once. Activity calls are given as the source filed them.
# Tests used:
# [1] = small molecules captured by biotinylated probe aFSTL3 – biochemical, small-molecule microarray, fluorescence 635/667, stem cell growth factor project, primary screen (AID 1064); conditions: higher = more signal;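 also: measures binding of the biotinylated anti-FSTL3 antibody to printed compounds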
# [2] = binders from COS7 lysate, DM2A8 probe, primary screen, torsin A project, cell lysate, small-molecule microarray, fluorescence 635/667 (AID 1065); conditions: higher = more signal, COS7 lysate expressing mutant human TOR1A
# [3] = small molecules captured by biotinylated probe aFGF2 – biochemical, small-molecule microarray, fluorescence 635/667, stem cell growth factor project, primary screen (AID 1067); conditions: higher = more signal;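 also: measures binding of biotinylated aFGF2 protein to printed compounds on slides; z-score merges feature fluorescence and signal-to-noise across triplicate slides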
# [4] = small molecules captured by biotinylated probe aFGF10 – biochemical, small-molecule microarray, fluorescence 635/667, stem cell growth factor project, primary screen (AID 1071); conditions: higher = more signal;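 also: score merges 667 nm spot intensity and signal to noise from triplicate slides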
# [5] = target: Neurogenic locus notch homolog protein 2 (Homo sapiens) (UniProt Q04721); test: small molecules binding Notch2 protein – biochemical, small-molecule microarray, 635 nm fluorescence, stem cell growth factors, primary screen (AID 1073); conditions: higher = more signal
# [6] = target: Pro-neuregulin-1, membrane-bound isoform (Homo sapiens) (UniProt Q02297); test: small molecules binding neuregulin-1 protein – biochemical, small-molecule microarray, fluorescence 635/667, psychiatric disease protein project, primary screen (AID 1075); conditions: NRG1 binding, 635 nm fluorescence, higher = more signal;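 also: score combines 667 nm spot fluorescence with signal to noise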
# [7] = test system: Neuregulin-1 EGF-like domain; test: small molecules binding NRG1 EGF domain – biochemical, small-molecule microarray, 635 nm fluorescence, primary screen (AID 1081); conditions: higher = more signal;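 also: binding of the protein to compounds printed on small-molecule microarray slides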
# [8] = FRG1 expression reporter modulators in myotubes – cell-based, C2C12 myotubes, firefly/Renilla luciferase, luminescence, FRG1 inhibition for FSHD, primary screen (AID 1084); conditions: FRG1 promoter luciferase, higher = more signal, called active from +8 up or from −8 down
# [9] = small molecules captured by biotinylated probe aFST – biochemical, small-molecule microarray, fluorescence 635/667, stem cell growth factor project, primary screen (AID 1086); conditions: higher = more signal;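 also: score merges 667 nm fluorescence with signal-to-noise of each printed compound spot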
# [10] = binders of probe aHhip on microarray, primary screen, stem cell growth factor project, biochemical, small-molecule microarray, fluorescence 635/667 (AID 1087); conditions: higher = more signal;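 also: score merges spot fluorescence at 667nm with spot signal to noise ratio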
# Chain of Pro-neuregulin-1, membrane-bound isoform (Homo sapiens) (Q02297 whole entry, looked up, the tested form may be a part, canonical isoform): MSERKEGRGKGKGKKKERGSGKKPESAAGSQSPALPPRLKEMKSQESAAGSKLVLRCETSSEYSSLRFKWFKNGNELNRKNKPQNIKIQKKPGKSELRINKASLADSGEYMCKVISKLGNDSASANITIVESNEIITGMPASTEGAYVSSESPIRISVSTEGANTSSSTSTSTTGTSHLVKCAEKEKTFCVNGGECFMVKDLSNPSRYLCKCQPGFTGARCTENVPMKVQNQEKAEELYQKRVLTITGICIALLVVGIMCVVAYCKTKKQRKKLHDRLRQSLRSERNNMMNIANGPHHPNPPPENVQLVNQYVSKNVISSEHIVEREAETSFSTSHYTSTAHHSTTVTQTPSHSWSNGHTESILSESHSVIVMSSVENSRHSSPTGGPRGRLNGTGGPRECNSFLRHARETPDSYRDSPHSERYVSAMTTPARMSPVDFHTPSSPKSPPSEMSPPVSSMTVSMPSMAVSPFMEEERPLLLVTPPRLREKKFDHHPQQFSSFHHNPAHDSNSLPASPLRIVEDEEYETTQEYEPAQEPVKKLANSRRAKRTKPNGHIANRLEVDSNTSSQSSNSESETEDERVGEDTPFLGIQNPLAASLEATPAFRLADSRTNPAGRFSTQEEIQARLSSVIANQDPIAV
# Chain of Neurogenic locus notch homolog protein 2 (Homo sapiens) (Q04721 whole entry, looked up, canonical isoform): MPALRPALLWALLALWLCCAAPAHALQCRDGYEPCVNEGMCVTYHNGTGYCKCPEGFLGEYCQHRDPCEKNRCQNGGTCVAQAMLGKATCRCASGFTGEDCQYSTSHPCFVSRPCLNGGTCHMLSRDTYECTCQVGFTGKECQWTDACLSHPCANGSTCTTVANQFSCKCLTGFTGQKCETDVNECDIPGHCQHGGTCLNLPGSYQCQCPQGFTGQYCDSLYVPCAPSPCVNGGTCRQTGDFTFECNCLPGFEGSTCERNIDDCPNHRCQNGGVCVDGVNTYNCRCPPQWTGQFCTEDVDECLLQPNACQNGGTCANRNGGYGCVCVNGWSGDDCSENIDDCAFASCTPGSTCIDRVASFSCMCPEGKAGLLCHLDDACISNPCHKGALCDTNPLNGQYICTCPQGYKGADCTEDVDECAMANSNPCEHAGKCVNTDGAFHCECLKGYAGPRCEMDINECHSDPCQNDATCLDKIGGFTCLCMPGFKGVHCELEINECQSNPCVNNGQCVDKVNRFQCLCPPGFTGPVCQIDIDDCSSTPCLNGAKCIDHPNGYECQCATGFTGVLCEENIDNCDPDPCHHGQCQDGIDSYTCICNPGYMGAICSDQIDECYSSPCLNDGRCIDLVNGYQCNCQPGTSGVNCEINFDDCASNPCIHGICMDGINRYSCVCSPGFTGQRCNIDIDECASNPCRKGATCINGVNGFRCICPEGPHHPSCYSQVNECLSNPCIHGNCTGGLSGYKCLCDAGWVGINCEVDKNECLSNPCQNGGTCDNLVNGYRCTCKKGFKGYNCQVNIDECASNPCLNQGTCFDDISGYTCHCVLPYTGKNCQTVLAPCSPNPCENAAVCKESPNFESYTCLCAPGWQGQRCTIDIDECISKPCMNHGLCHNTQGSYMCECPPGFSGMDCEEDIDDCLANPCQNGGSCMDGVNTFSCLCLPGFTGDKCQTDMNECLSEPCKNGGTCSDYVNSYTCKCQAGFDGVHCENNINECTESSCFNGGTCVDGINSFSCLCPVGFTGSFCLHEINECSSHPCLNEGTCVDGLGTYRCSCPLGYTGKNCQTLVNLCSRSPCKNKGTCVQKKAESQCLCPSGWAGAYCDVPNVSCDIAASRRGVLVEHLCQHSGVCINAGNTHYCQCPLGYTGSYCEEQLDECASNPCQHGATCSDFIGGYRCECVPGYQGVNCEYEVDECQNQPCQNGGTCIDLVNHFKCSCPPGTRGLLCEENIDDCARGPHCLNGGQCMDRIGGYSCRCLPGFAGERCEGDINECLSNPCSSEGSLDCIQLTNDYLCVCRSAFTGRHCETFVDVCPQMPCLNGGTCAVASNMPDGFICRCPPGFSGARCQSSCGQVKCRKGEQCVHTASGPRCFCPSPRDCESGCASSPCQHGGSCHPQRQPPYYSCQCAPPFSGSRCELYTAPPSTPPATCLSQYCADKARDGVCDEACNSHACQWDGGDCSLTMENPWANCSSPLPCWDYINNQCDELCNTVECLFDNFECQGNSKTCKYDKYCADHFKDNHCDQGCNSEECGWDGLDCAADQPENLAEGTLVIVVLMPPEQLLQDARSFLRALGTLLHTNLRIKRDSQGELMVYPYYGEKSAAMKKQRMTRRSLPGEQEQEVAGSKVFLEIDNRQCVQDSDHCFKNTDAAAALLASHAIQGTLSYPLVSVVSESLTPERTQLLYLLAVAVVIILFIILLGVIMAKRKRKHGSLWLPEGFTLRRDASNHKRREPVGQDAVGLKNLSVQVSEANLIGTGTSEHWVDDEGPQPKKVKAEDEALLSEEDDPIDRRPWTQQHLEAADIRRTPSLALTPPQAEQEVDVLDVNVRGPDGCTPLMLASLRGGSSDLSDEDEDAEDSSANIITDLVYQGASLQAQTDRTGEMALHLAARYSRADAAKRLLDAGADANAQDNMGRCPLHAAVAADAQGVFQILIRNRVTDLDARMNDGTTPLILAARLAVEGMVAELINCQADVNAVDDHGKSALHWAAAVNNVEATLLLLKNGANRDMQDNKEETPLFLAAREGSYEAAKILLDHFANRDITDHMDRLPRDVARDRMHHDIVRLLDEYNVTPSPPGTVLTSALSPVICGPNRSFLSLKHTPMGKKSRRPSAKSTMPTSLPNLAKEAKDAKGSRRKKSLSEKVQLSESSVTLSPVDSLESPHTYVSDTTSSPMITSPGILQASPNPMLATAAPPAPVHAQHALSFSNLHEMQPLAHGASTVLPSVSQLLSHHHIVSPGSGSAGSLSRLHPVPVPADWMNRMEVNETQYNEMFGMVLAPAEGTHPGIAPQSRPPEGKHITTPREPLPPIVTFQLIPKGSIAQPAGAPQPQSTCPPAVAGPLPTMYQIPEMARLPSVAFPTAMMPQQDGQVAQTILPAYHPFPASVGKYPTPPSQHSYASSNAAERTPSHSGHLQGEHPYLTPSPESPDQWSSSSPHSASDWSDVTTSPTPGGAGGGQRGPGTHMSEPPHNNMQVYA
SMILES,composite z-score [1],composite z-score [2],composite z-score [3],composite z-score [4],composite z-score [5],composite z-score [6],composite z-score [7],z-score [8],composite z-score [9],composite z-score [10]
C=CC[C@@H](O)c1ccc(O)c(F)c1,1.77 and 0.459,0.897 and -0.727,-0.0695 and -0.194,-0.03 and -1.69,-1.42 and -2.14,-0.627 and -0.0657,0.684 and 0.704,0.572 (inactive) and -1.4 (inactive),-0.922 and -0.799,-0.132 and 0.0392
CCOC(=O)CCN1C(=O)[C@H]2[C@H]3[C@H](O)[C@H](O)CC(=NNC(=O)OCC)[C@@H]3CC[C@H]2C1=O,-0.144,0.303,-0.0459,0.348,0.708,-0.388,-0.0801,0.142 (inactive),0.62,-0.0994
CC(C)=NOCc1ccc(-c2cn([C@@H]3COC[C@H]3O)nn2)cc1,-0.401,0.032,-0.0268,0.543,0.31,-0.766,0.718,0.0937 (inactive),0.169,0.0722
C[C@@H](c1ccccc1)N1C(=O)[C@H]2[C@H]3[C@H](O)[C@H](O)CC(=O)[C@@H]3CC[C@H]2C1=O,-0.289,0.118,-0.0193,0.534,0.694,-0.0676,0.603,-1.06 (inactive),0.435,-0.0672
CCOC(=O)c1ccc(NC(=O)O[C@H]2[C@H](OC(=O)Nc3ccccc3)[C@@H](OC(=O)Nc3ccccc3)[C@@H](OC)O[C@@H]2CO)cc1,0.181 and 0.179,0.791 and 0.936,0.211 and 0.164,1.01 and 1.18,1.59 and 1.44,1.46 and 1.3,1.33 and 1.43,1.13 (inactive) and 0.183 (inactive),1.29 and 1.2,0.167 and 0.24
C=C[C@@H](C)[C@@H](O)c1ccc(O)c2ccccc12,0.306 and 0.254,-0.54 and -0.797,-0.105 and -0.154,-0.262 and -0.0511,-1.51 and -1.17,-0.775 and -0.178,-0.377 and 0.98,1.07 (inactive) and 0.849 (inactive),-0.774 and -0.854,-0.287 and -0.184
O=C1NC(=O)C2C1C=CC(C(O)c1ccc([N+](=O)[O-])cc1)N2Nc1ccc(Cl)cc1Cl (stereo not given),0.396 and 1.04,0.0888 and 1.29,-0.0044 and 0.115,0.694 and 0.322,1.13 and 0.991,1.18 and 1.78,0.939 and 1.21,0.0748 (inactive) and -0.358 (inactive),0.848 and 1.54,-0.226 and -0.236
CC(C)=CCCC(C)=CCON=C1C[C@@H](O)[C@@H](O)[C@@H]2[C@@H]3C(=O)N([C@@H](C)c4ccccc4)C(=O)[C@@H]3CC[C@H]12,-0.372,0.384,-0.044,0.573,0.744,1.13,0.751,-0.763 (inactive),0.503,0.0627
COC(=O)C1=C(C)N(Cc2ccccc2)C2=C3C(=O)CCC[C@@H]3[C@@](O)(C(=O)OC)C(=O)N2[C@@H]1c1ccccc1,-0.438 and -0.212,0.999 and -0.117,-0.122 and -0.0125,0.482 and 0.544,0.723 and 0.6,-0.046 and -0.158,0.211 and 0.476,-0.403 (inactive) and 0.0176 (inactive),0.325 and 0.107,0.136 and -0.0994
C=C[C@@H](C)[C@@H](O)c1ccc(OCCO)cc1,1.01 and 0.0727,-1.44 and -0.971,-0.232 and -0.273,-1.47 and -1.27,-1.86 and -1.3,-0.408 and -0.496,-0.477 and -0.674,4.33 (inactive) and 1.84 (inactive),-1.9 and -0.848,-0.242 and -0.644
C=CCN(C(=O)C1N(CCCCCCO)C(=O)C2C(C(=O)O)C3C=CC21O3)C(C)(C)C (stereo not given),0.619 and 0.997,-1.01 and -1.12,-0.159 and -0.313,-1.58 and -1.55,-1.01 and -1.71,1.07 and -0.354,-0.192 and 0.886,3.01 (inactive) and 0.174 (inactive),-0.492 and -1.5,-0.169 and 0.0373
CC(C)[Si]1(C(C)C)OCc2cc(C3CC3)nc(CCc3ccccc3)c21,-0.141 and -0.208,-0.305 and 0.114,-0.0412 and -0.16,-0.124 and 0.172,0.0069 and 0.589,-0.352 and -0.0692,-1.21 and -0.253,-0.218 (inactive) and 0.53 (inactive),0.0391 and 0.169,-0.0237 and -0.118
CC(C)OC(=O)C=C1C[C@@H](c2cccc(C(F)(F)F)c2)O[C@@H](c2cccc(C(F)(F)F)c2)O1,0.0946 and 0.128,0.297 and 1.36,0.0043 and -0.13,0.884 and -0.153,-0.27 and -0.628,1.13 and 0.36,1.01 and 1.08,-0.0881 (inactive) and -0.227 (inactive),-0.0032 and -0.598,-0.236 and -0.253
C=CCN(CCCC)C(=O)C1N(CCCCCCO)C(=O)C2C(C(=O)O)C3C=CC21O3 (stereo not given),1.42 and 1.34,-0.0373 and -0.98,-0.153 and -0.112,-0.0134 and -0.092,-2.57 and -2.12,-0.506 and 0.0117,0.796 and 1.46,0.591 (inactive) and 0.91 (inactive),-1.41 and -0.957,-0.383 and -0.204
COC(=O)C1=C(C)N(Cc2ccccc2)C2=C(C(C)=O)C[C@@](O)(C(=O)OC)C(=O)N2[C@@H]1c1ccccc1,-0.335 and -0.244,1.12 and -0.0954,-0.0005 and -0.118,0.889 and 0.0839,1.43 and 1.26,-0.119 and -0.159,1.05 and 0.439,-0.486 (inactive) and -0.75 (inactive),0.235 and 0.385,-0.0994 and 0.21
C=CCN(C(=O)C(c1cccs1)N(C(=O)/C=C\C(=O)O)c1c(Cl)cccc1CO)C(C)(C)C (stereo not given),1.49 and 1.64,-1.2 and -1.76,-0.232 and -0.235,-1.69 and -1.27,-1.86 and -2.21,-0.732 and -1.05,-0.301 and -0.512,1.06 (inactive) and 1.34 (inactive),-0.791 and -0.727,0.228 and -0.554
